This is a sample that favours compounds with a hit; in the whole collection about 12% have one here.
SARS PLP yeast: SARS-CoV PLP inhibition in yeast. AID 485353. Potency, µM (top dose mostly 32.9 µM), without a hit: at the highest dose activity, positive = growth rescue, most hits filed as activators. S. cerevisiae expressing SARS-CoV PLpro, growth rescue. actives 0.19% (n = 330,000); calls by dose curve; note: 0% is about no effect; nearly all actives have a fitted effect of over 55% in size
Pf growth 48h: P. falciparum growth inhibition at 48 hours (one generation); Potency, µM (highest dose often 28.7 µM), without a hit: at the top dose activity change, negative = inhibition, most hits filed as inhibitors; AID 504832; actives 5.9% (n = 310,000); P. falciparum luciferase growth in erythrocytes, 48 h; note: % is set by controls: 0 for no effect and ±100 for the full control effect
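Luminescence readout; reporter = integrated firefly luciferase in P. falciparum. RBC culture at 2% hematocrit, 0.1% parasitemia final, 37 C/5% CO2; decreased signal taken as growth inhibition.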
Pf growth 96h: P. falciparum growth inhibition at 96 hour, primary screen for plastid delayed-death inhibitors; Potency, µM (highest dose often 28.7 µM), inactives show at the highest dose activity change, negative = inhibition, most hits filed as inhibitors; P. falciparum luciferase reporter growth, 96 h; actives 6.9% (n = 320,000); note: % is set by controls: 0 for no effect and ±100 for the full control effect
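Plates of compound plus infected erythrocytes (2% hematocrit, 0.05% parasitemia final) incubate 96 hours, 37 C, 5% CO2. Detection reagent added; reduced luminescence from the parasites' luciferase reporter flags inhibition.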
Sm TGR inh: inhibitors of Schistosoma mansoni thioredoxin glutathione reductase; Q962Y6; purified TGR, DTNB reduction, TNB absorbance 405 nm; Potency, µM (doses to about 114 µM), without a hit: top-dose activity change, negative = inhibition, actives largely listed as inhibitors; actives 3% (n = 360,000); AID 485364; note: % is set by controls: 0 for no effect and ±100 for the full control effect; nearly all actives have a fitted effect of over 60% in size
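First, TGR (20 nM dispensed) and NADPH were mixed with compound. Second, a 15 min room-temperature incubation followed. Third, further NADPH and then DTNB were added to start the reaction. Finally, TNB absorbance was monitored kinetically.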
Starred values were filed as active, the others as inactive; u = inconclusive; x = not tested or not shown; ! = a repeat was not active; [ ] = another dose, or the depositor's remark. Unless noted, calls come from the whole dose curve; as a rule, active = well fitted curve in the direction sought with a large enough effect; inconclusive = small, poorly fitted or top-dose-only effect, or another doubt; inactive = no such curve, though single readings can be large; an effect the other way counts as inactive or inconclusive. Potency is the fitted concentration of half-maximal effect.

SMILES | SARS PLP yeast | Pf growth 48h | Pf growth 96h | Sm TGR inh
Cc1ccc(NC(=O)c2cc([N+](=O)[O-])ccc2NCc2cccnc2)cc1Cl | -3% | 5.9µM* | 2.1µM* | -10%
CC(C)c1ccc(C2=NC(c3ccncc3)=Nc3ccc(F)cc3N2)cc1 | x | x | x | -1%
CCC(C)c1ccccc1N1CC(C(=O)Nc2ccc(N3CCOCC3)cc2)CC1=O (stereo not drawn) | -2% | -26% | u | -6%
COCCN(CC(=O)Nc1cccc(S(=O)(=O)N2CCCC2)c1)Cc1nc2ccccc2c(=O)[nH]1 | 1% | 10µM* | u | -24%
O=C1C=C(c2cc(F)ccc2F)C[C@@H](c2ccc(F)cc2)C1 | -17% | 2.3µM* | u | 0%
COc1cccc(N2C(=O)NC(=O)/C(=C/c3ccc4c5c(cccc35)CC4)C2=O)c1 | -14% | 11% | -18% | 25µM*
Cc1ccc(C(=O)/C=C/c2cn(CC(O)CN3CCc4ccccc43)c3ccccc23)cc1 (stereo not drawn) | x | x | x | 1%
CCc1nnc(NC(=O)C2CCN(c3ncnc4sc(C)c(C)c34)CC2)s1 | 2% | 36% | 41% | 4%
CCOc1ccc(NC(=O)C2(c3cccs3)CCOCC2)cc1 | x | x | x | 4%
Cc1ccc(CC(=O)N(C)CC(=O)Nc2ccc(N3CCOCC3)cc2)cc1C | -2% | u | 8% | -5%
COc1cc(NC(=O)CC(C)n2nc(C)cc2C)cc(OC)c1 (stereo not drawn) | x | x | x | 1%
COc1cccc(CN(C)C(=O)CSCC(=O)Nc2cccc(C)c2)c1OC | -6% | u | u | -4%
CN1[C@@H]2CC[C@H]1CC(OC(c1ccccc1)c1ccccc1)C2 (stereo partly drawn) | x | 17µM* | 4.8µM* | x
CC(O)CN1C(=O)C(CC(=O)Nc2ccc(Cl)cc2)SC1=Nc1ccccc1 (stereo not drawn) | -12% | u | -3% | 18µM*
COCCN1C(=O)C(=O)/C(=C(/O)c2ccc(C)cc2)C1c1ccccn1 (stereo not drawn) | 0% | -3% | 3.3µM* | -14%
COc1ccc(NC(=O)CCn2c(=O)c3cccn3c3cccnc32)c(OC)c1 | x | x | x | 4%
CN1CCN(C(CNC(=O)C(=O)Nc2ccc(Cl)cc2)c2cccnc2)CC1 (stereo not drawn) | x | x | x | -2%
NC(=O)c1c(NC(NC(=O)c2ccco2)C(=O)c2ccc(Cl)cc2)sc2c1CCCC2 (stereo not drawn) | -6% | x | u | 32µM*
Cc1cccc(CNC(=O)CN2C(=O)CCCc3ccccc32)c1 | x | x | x | 5%
COc1ccc(OC)c(C(c2nnnn2Cc2ccco2)N2CCN(C)CC2)c1 (stereo not drawn) | 0% | 3% | u | 0%
CCCCCC(=O)NC(=S)Nc1ccc2oc(=O)ccc2c1 | -1% | -12% | 13µM* | -28%
Nc1nc(N2C(=O)C3CC=CCC3C2=O)nn1-c1ccccc1 (stereo not drawn) | 5% | u | 2.9µM* | -8%
COc1ccc(C(C)=O)cc1COc1ccccc1[N+](=O)[O-] | 2% | 5% | 8% | 11µM*
O=C1COc2cc(S(=O)(=O)CCC(=O)N3CCN(c4ccccc4)CC3)c(Cl)cc2N1 | x | x | x | 42%
COc1ccc(N2CCN(CCCNC(=O)c3nnc(Cc4ccccc4Cl)o3)CC2)cc1 | x | x | x | 5%
SMILES | SARS PLP yeast | Pf growth 48h | Pf growth 96h | Sm TGR inh
CC(=O)Nc1nc(-c2ccccc2)cc(-c2ccco2)c1C#N | 3% | 13% | 26% | u
CCn1c(CNC(=O)COc2ccc(C(C)C)cc2)nnc1SCC(=O)Nc1ccc(F)cc1 | 5% | x | 8.3µM* | 2%
CCc1ccc(C(=O)NNC(=O)c2cccc(S(=O)(=O)N3CCN(C)CC3)c2)cc1 | -1% | u | 8% | -14%
CCCC(=O)N(C1CC(C)C(C#N)(C#N)C1(C#N)C#N)N(C)C (stereo not drawn) | -2% | 7% | -10% | 2µM*
COc1cc2ncnc(NCc3ccccc3C)c2cc1OC | 1% | 15µM* | 13µM* | 3%
CCN(CC)S(=O)(=O)c1ccc(N2CCOCC2)c(NC(=O)CCOc2ccccc2)c1 | -4% | 9.3µM* | u | 7%
COc1ccc(N(CC(=O)NCCSC2CCCCC2)S(=O)(=O)c2ccccc2)cc1OC | 5% | 13µM* | u | -21%
CCCN(CCC)C(=O)c1cc([N+](=O)[O-])cc2c1-c1ccc([N+](=O)[O-])cc1C2=C(C#N)C#N | 0% | 12µM* | 12µM* | 5µM*
Cc1ccc(-n2nc(C)c3nc(CCC(=O)Nc4cccc(F)c4)c(=O)n(C)c32)cc1 | x | x | x | 6%
CC1(C)O[C@@H](CC(=O)O)[C@]23CO[C@H](C(=O)[C@]4(C)C2CC[C@@]2(C)[C@H](c5ccoc5)OC(=O)C5O[C@]524)[C@@H]13 (stereo partly drawn) | 16% | x | x | x
